Only some compounds are listed: those with a hit (about 2.9% of all), similar ones and a draw of the others.
Nrf2 activator: Nrf2 pathway activation | AREc32 ARE-luciferase reporter (MCF7-derived line), luminescence, 24 h | Potency, µM (titrated, usually from 46.1 µM), without a hit: at the top dose activation, usual class: activators | 410,000 tested, 0.31% active; further: % of control where 0% means no effect; nearly all actives have a fitted effect of over 65% in size
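For detection, Steady-Glo was added and plates sat 30 min at RT; before that, AREc32_Fluc cells grown overnight in OPTI-MEM/5% FBS had been treated with 23 nL compound for 24 hr at 37 deg C.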
S2 tox: viability counter-screen for ATXN expression inhibitors; S2 cells (HEK-293 line with an ATXN2-luciferase reporter) viability, CellTiter-Fluor protease fluorescence, 24 h; 400,000 tested, 0.49% active; Potency, µM (highest dose often 56.7 µM), usual class: cytotoxic; AID 651635; further: nearly all actives have a fitted effect of over 40% in size
ATXN2 expr inh: ATXN2 expression inhibition. HEK-293 ATXN2-luciferase reporter, luminescence, 24 h. Potency, µM (series often up to 57 µM), for the others: top-dose activity change, negative = inhibition, hits mostly inhibitors. 360,000 tested, 0.72% active; further: on the % scale 0 is the no-effect control and ±100 the full control effect; nearly all actives have a fitted effect of over 55% in size
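qHTS (up to 57 uM final) was run with 24 h compound exposure of reporter cells at 37 °C. Each well was multiplexed: SteadyGlo luminescence measured ATXN2-luciferase expression after a fluorogenic Gly-Phe-AFC viability readout (25 uM final).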
A549 tox: A549 cytotoxicity, counter-screen for Nrf2 inhibitors. A549 ARE-Fluc cells, CellTiter-Fluor viability, 18-24 h. Potency, µM (titrated, usually from 46 µM), inactives show at the highest dose activity change, negative = cytotoxicity, usual class: inhibitors. 390,000 tested, 0.16% active. AID 504648; further: on the % scale 0 is the no-effect control and ±100 the full control effect
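Cytotoxicity counterscreen: CellTiter-Fluor fluorescence was measured in A549 ARE_Fluc cells after 18-24 h of compound exposure in a concentration series. The subsequent BugLite luminescent read reports ARE-luciferase activity.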
Nrf2 block: Nrf2 pathway inhibition; Potency, µM (top dose mostly 46 µM), for the others: at the highest dose activity change, negative = inhibition, usual class: inhibitors; 360,000 tested, 2.1% active; A549 ARE-Fluc reporter, luciferase luminescence, 18-24 h; further: on the % scale 0 is the no-effect control and ±100 the full control effect; nearly all actives have a fitted effect of over 60% in size
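Cells were seeded and rested 2 h, then exposed to compounds for 18-24 h. CellTiter-Fluor was read first as a viability measure. BugLite was added 15 min before the final luminescent read of ARE-luciferase activity in A549 cells.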
The depositor's hits bear a star; ! = repeats disagree. The call rests on the fitted dose curve; in most records, active means well fitted curve in the direction sought with a large enough effect; inconclusive means small, poorly fitted or top-dose-only effect, or another doubt; inactive means no such curve, though single readings can be large; an effect the other way counts as inactive or inconclusive. Potency means the concentration at half of the fitted maximal effect.

How did COc1cc([N+](=O)[O-])c2nc(C)ccc2c1[N+](=O)[O-] do in these assays?
Nrf2 activator: 18µM*; S2 tox: 28µM*; ATXN2 expr inh: -25%; A549 tox: -8%; Nrf2 block: -7%

What do the screens show for `COC(=O)C1=C(c2ccccc2OCc2ccccc2)C[C@@H]2CC[C@H]1N2C(=O)NCc1ccc(C(C)(C)C)cc1`?
Nrf2 activator: -1%; S2 tox: inconclusive; ATXN2 expr inh: -17%; A549 tox: -12%; Nrf2 block: 21µM*

How did Cc1ccc(C(=O)N[C@@H](C)CN2C3=NC[C@@H](Cc4ccccc4)N3C[C@H]2Cc2ccc(O)cc2)cc1Br do in these assays?
Nrf2 activator: -2%; S2 tox: 25µM*; ATXN2 expr inh: inconclusive; A549 tox: -8%; Nrf2 block: 23%

What do the screens show for `CN1CC[C@@]2(C)c3cc(O)ccc3N(C)[C@@H]12`?
Nrf2 activator: -2%; S2 tox: 14µM*; ATXN2 expr inh: -22%; A549 tox: 23µM*; Nrf2 block: -4%

How did Cc1ccc(C)c(Cn2c(C(=O)O)c(C=O)c3ccccc32)c1 do in these assays?
Nrf2 activator: 3%; S2 tox: inactive; ATXN2 expr inh: 16%; A549 tox: -3%; Nrf2 block: -11%

Results for COC(=O)C1=C(c2ccccc2OCc2ccccc2)C[C@@H]2CC[C@H]1N2C(=O)NCc1ccc(F)cc1 ?
Nrf2 activator: -1%; S2 tox: inconclusive; ATXN2 expr inh: inconclusive; A549 tox: inconclusive; Nrf2 block: 23µM*

Results for COC(=O)C1=C(c2ccc(-c3ccccc3)c(F)c2)C[C@@H]2CC[C@H]1N2C(=O)NCC1CC1 ?
Nrf2 activator: -1%; S2 tox: inconclusive; ATXN2 expr inh: inconclusive; A549 tox: inconclusive; Nrf2 block: 13µM*

How did COC(=O)C1=C(c2cccc(OCc3ccccc3)c2)C[C@@H]2CC[C@H]1N2C(=O)NCc1ccccc1OC do in these assays?
Nrf2 activator: 3%; S2 tox: inactive; ATXN2 expr inh: -28%; A549 tox: inconclusive; Nrf2 block: 21µM*

Results for CCCCCn1c(=O)c(C(=O)NCc2ccc(Cl)cc2)c(O)c2ccccc21 ?
Nrf2 activator: 0%; S2 tox: inactive; ATXN2 expr inh: -37%; A549 tox: -2%; Nrf2 block: inconclusive

How did CN(C)C(=O)O/N=C(\N)COc1ccc(C(C)(C)C)cc1 do in these assays?
Nrf2 activator: -4%; S2 tox: inconclusive; A549 tox: 21µM*; Nrf2 block: inconclusive

How did CSc1cccc(NC(=O)C2CCN(C(=O)c3cnn(-c4ccccc4)c3-n3cccc3)CC2)c1 do in these assays?
Nrf2 activator: 7%; S2 tox: inconclusive; ATXN2 expr inh: inconclusive; A549 tox: -22%; Nrf2 block: 23µM*

What do the screens show for `CC(C)(CN)CC(=O)O`?
Nrf2 activator: -1%; S2 tox: inactive; A549 tox: 13%; Nrf2 block: 1%

Results for COc1ccc(C(c2nnnn2-c2ccc(OC)cc2)N2CCC(n3c(=O)[nH]c4ccccc43)CC2)cc1 (configuration not stated) ?
Nrf2 activator: 0%; S2 tox: inconclusive; ATXN2 expr inh: inconclusive

What do the screens show for `CNP(=O)(Oc1ccccc1)OC12CC3CC(CC(C3)C1)C2` (configuration not stated)?
Nrf2 activator: 0%; S2 tox: inactive; ATXN2 expr inh: 4%; A549 tox: 0%; Nrf2 block: 5%

Results for COC(=O)C1=C(c2ccc(OCc3ccccc3)cc2)C[C@@H]2CC[C@H]1N2C(=O)NCc1cccc(OC)c1 ?
Nrf2 activator: -1%; S2 tox: inconclusive; ATXN2 expr inh: -25%; A549 tox: -12%; Nrf2 block: 23µM*

How did C[n+]1c2ccccc2nc2ccc(NCCO)cc21 do in these assays?
Nrf2 activator: 0%; S2 tox: 13µM*; ATXN2 expr inh: -34%; A549 tox: 16µM*; Nrf2 block: inconclusive

What do the screens show for `Cc1cccc(OCC(O)CN2CC2)c1` (configuration not stated)?
Nrf2 activator: 0%; S2 tox: inconclusive

What do the screens show for `CNC(=O)Oc1ccc(-c2cn3cc(C)ccc3n2)cc1`?
Nrf2 activator: -3%; S2 tox: inactive; ATXN2 expr inh: 8.9µM*; A549 tox: inconclusive; Nrf2 block: 1.2µM*
